# Reference: the supplement of paper PMC6555819
# Test system: VDR:RXRa (NR concentration 270 nM, RXRa partner concentration 90 nM)
# Assay: PBM binding z-score (relative to random genomic background probes); higher = stronger binding; sequences stand for … in GC…GCGATTGACAGCGTAGAATGAAGG
# Procedure: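 Protein-binding microarray (Agilent 4x180K custom design, double-stranded 60-nt probes: 5' GC cap, 34-nt variable region, 24-nt constant primer region; full probe sequence given). Purified or IVT nuclear receptor:RXRα heterodimers (3:1 NR:RXRα, mostly 270:90 nM) or homodimers were incubated for 1 h in PBS with 2% milk and no ligand, then detected with Alexa488 antibodies. Fluorescence from o1-orientation probes (~5 replicates averaged) was converted to z-scores against 500 random hg19 background probes. Variable regions are seed direct-repeat (DR0–DR5) sites, all their single-nucleotide variants and half-site ablations.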
row,Sequence,PBM binding z-score
1,GCTGCTAGGTCAACTGATGGTCAGCAAAAGCTCG,1.69
2,TCGAGTAGATTACCAATGGGGCATTCAGCTTTCT,-0.414
3,ACTCAAAGTTCAGGACGAGGTAACGTAAAGCACG,3.22
4,ACTGACAGGTGAGTGAAGGTAACTCAGCTGGACG,-0.322
5,AGTACAGGGTCACTAGGCCAGAGTAGGTACGAAT,3.83
6,ATATGTAGGTTAGCCGGGGTCATTCAGACTAGGC,6.67
7,CCTGCTAGGTCATGGTCAGTTAATCTACAGTATG,2.28
8,TCTTGTAGATCAGCAGGTTAAGGAAGCTGGCCAA,0.37
9,CGACCAAGGTCAAAGGTCAGTGAAGAGATGACGG,6.85
10,ACTAGCAGGCCAAGTTTGGGTCGCTCAAACAAAG,-0.328
11,TCTAGCAGGCCAGAGGGTCATTCAAGAGGTACGG,2.25
12,CAAACTAGGTCACAGGAAGGTCAAAGTCCGCATG,5.74
13,TATACAGGGTCAATGGCCAGAGTACGAATGTCGA,4.05
14,GCGGACAGGTGAAACGCAGGTAACTCAGGGTGGC,-0.55
15,AATATAGGGTCATCGTAGGCCAGAGTACGCACAG,5.22
16,ATCTCTAGGTAACGAGTTCAGTGAAAGAGAGGAC,3.5
17,CGAACTAGGTCAACCAGGACAGTGAATACATTGA,4.96
18,CGAACTAGGACATTGACAGGACAGTGAATAGTAA,-0.192
19,AATACAGGGTCATCGTAGGGCAGAGTACGCACAG,5.71
20,CTTCCAAGGTCAAGGTCAGTGAAAGAGACTCGAA,4.87

row,Sequence,PBM binding z-score
1,CTCGAAAGGTCGTTCTCAGGTGAGTATACCAAAC,3.95
2,ACTAGTTGGTCAGCTGAGGTCACATACAATTCGG,4.21
3,TCTCGGTGGACACGAAAGGTCAGAGCTCGACATC,2.84
4,CCTCGGAGGACAACAGGAGGTAAGAGCTGCCAGA,-0.357
5,ATCTCTAGGTAACCAAGTTCAGTCAATGCCGAAC,4.36
6,TCTTGTAGATCAATAGAGGTTAAGTAAGTGCGCT,2.65
7,AGAATGAGGTTATACGTAGATCAGGGGAGAAAGT,1.42
8,GATACAGGGTCAGCTAGAGGCCCGAGTATGGAAA,2.11
9,ATCTCTAGGTAAGGTTCAGTGAAAGATCGATAGA,1.33
10,CCTGCTAGGTCCTGGTCAGCTAATCTACAGTATG,-0.588
11,AGTCAAAGTTCAGGACGAAGTAACGTAAAGCACG,2
12,ACTAGCAGGCCTAGTTTGGGTCACTCAAACAAAG,-0.0369
13,TCTAGCAGGCCAGAGGGTCACTCACGAGGTACGG,1.33
14,GCTTGTAGATCAAGGGTAAGAAAGACTAAGCTAA,-0.559
15,TCTTGTAGATCAAGGGTTAAGAAAGCCGAAGCCT,0.604
16,GGAACGAGGCCAAAGTTGATAGCATCTGTCGACG,-0.112
17,AGAACTAGGGCAATGAGTTGATAGCACGGGTGGC,3.17
18,TCTTGTAGATCAGCAGGTTAAGAACGCTGGCCAA,0.123
19,GCCAGTTGGTCAGTAAAAGGTCACACACCGGTCG,3.94
20,TTACCAAGGTGAGCTGAGGTCGTGGATCCAACTC,3.37
